# Compounds with a hit are over-represented: about 3.9% of the library has one in this group of screens.
# CDK5 inh: blocks human CDK5/p35 kinase activity. 0.01% of 330,000 active. Recombinant CDK5/p35, ADP-Glo luminescence, 60 min. AID 488839. Q00535+Q15078. inhibition, % at 10 µM;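 active = highest replicate inhibition of at least 50% and at least 75% of replicates reaching 50%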;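 note: plate controls were DMSO neutral control for no effect and GW8510 at 10 µM for full effect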
# Target sequence (Q00535 whole entry, looked up): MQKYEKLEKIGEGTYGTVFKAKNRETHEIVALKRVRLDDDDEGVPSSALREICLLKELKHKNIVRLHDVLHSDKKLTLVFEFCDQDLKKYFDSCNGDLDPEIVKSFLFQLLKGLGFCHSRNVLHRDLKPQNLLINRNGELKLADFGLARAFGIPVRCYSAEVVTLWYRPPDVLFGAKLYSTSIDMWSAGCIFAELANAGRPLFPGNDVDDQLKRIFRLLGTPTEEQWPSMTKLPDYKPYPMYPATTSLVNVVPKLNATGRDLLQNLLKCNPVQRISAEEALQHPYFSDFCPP
# Target sequence (Q15078 whole entry, looked up): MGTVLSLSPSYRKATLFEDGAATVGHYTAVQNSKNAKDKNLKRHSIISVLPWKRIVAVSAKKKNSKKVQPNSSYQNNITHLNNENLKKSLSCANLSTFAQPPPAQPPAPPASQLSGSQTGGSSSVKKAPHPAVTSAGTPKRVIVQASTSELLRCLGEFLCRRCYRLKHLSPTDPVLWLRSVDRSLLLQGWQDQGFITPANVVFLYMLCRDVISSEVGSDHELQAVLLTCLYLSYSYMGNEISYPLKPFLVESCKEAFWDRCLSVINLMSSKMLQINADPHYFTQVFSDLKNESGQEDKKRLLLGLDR
# NSD2 HMT inh: NSD2 (human) methyltransferase inhibition | NSD2 peptide methylation, AlphaScreen, 120 min | inhibition, % at 12.5 µM | 0.54% of 310,000 active | AID 743445; in the data active = inhibition above about 50%
# SUMO Mot1 rescue: inhibitors of SUMOylation pathway: yeast Mot1-301 growth rescue | S. cerevisiae Mot1-301 growth rescue, ATP luminescence, 38.5C; percent above DMSO median, 100 means doubled | growth rescue, % at 18.8 µM | 1% of 320,000 active | AID 2716;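 active = every valid replicate shows activation above 250% relative to neutral control wells; inactive = the rest, any valid replicate at or below 250%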;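 note: OY570 slx delta 5 strain wells were the positive control but not used for scaling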
# ALR H2O2 inh: blocks human ALR sulfhydryl oxidase activity; P55789; purified ALR, DTT oxidation, H2O2 HRP-luminol luminescence; inhibition, % (test concentration not listed); 3.8% of 290,000 active; AID 485317;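 active = mean replicate inhibition above about 79%, with every replicate also reaching it, limit read from the data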
# Casp6 inh: inhibitors of human caspase-6. P55212. purified caspase-6, Z-VEID-R110 cleavage fluorescence. inhibition, % at 12.5 µM. 0.53% of 350,000 active. AID 686996;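 active = mean inhibition across replicates at least about 35%, with every replicate also reaching that limit, limit read from the data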;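 note: 0% = median of neutral control wells and 100% = no fluorescence left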
# Glyco luc inh: N-linked glycosylation inhibition; reporter increase, % at 12.5 µM; D54 ERlucT glycosylation luciferase reporter, 24 h; percent of 100 nM tunicamycin response; 0.23% of 360,000 active;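 active = mean luciferase reporter signal, scaled so untreated is 0 and the glycosylation-blocking control 100, at or above a set limit in every replicate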;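 note: luciferase carries N-glycosylation sites so blocking glycosylation raises the light; 0% = median of neutral control wells and 100% = median of 100 nM tunicamycin wells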
# Starred values were filed as active, the others as inactive; i = inactive; nt = no result shown.
SMILES,CDK5 inh,NSD2 HMT inh,SUMO Mot1 rescue,ALR H2O2 inh,Casp6 inh,Glyco luc inh
COc1ccnc(N2CCN(c3ccccc3)CC2)c1C#N,-0.9,nt,-12.6,98.8*,-0.1,0.7
O=C(N[C@H]1CC[C@H](CC(=O)N2CCc3ccccc3C2)O[C@H]1CO)C1CCC1,nt,nt,nt,nt,5.1,nt
O=C(N/N=C1\CCCc2ccccc21)c1ccccc1Cl,-0.8,-6.8,-8.4,-2.9,-2.6,0.0
Cn1c(=O)[nH]c(=O)c2c1nc(N1CCCC1)n2CC(O)COc1ccccc1 (stereo unspecified),-0.4,nt,-0.7,94.6*,2.3,-0.8
C[C@@H]1CN([C@@H](C)CO)S(=O)(=O)c2ccc(C3=CCCCC3)cc2O[C@@H]1CN(C)Cc1ccncc1,nt,nt,nt,nt,-0.1,nt
O=C(CN1CCN(c2ccccc2)CC1)Nc1ccncc1,0.6,-2.0,44.0,99.1*,-1.0,-2.0
CN1CCc2nc(SCC(=O)Nc3cccc(F)c3)c(C#N)c(-c3cccs3)c2C1,-1.0,10.0,20.8,nt,nt,6.0
O=C(NC1CCCC1)N1CCCCN2[C@H](C1)[C@H](c1ccc(/C=C/c3ccccc3)cc1)[C@@H]2CO,nt,nt,nt,nt,3.1,nt
COc1ccc(C=NNc2ccc(S(=O)(=O)Nc3ccccc3C(=O)O)cc2[N+](=O)[O-])c(OC)c1,0.7,4.5,-3.7,43.4,-0.3,-1.2
S=c1nc(-c2ccccc2)c(-c2ccccc2)n[nH]1,3.8,0.7,-15.1,86.0*,-3.9,1.7
COc1ccc(/C=N/NC(=O)c2cccnc2)cc1O,-0.1,3.2,0.3,87.6*,3.5,-0.1
CN1[C@@H]2c3ccc(-c4ccccc4)c(=O)n3C[C@@H]2[C@@H](CO)[C@@H]1C(=O)N1CCc2ccccc2C1,nt,nt,nt,nt,2.5,nt
C[C@H]1CN([C@@H](C)CO)C(=O)c2cc(NC(=O)C3CC3)ccc2O[C@H]1CN(C)Cc1ccc(C(=O)O)cc1,nt,nt,nt,nt,5.3,nt
Cc1ccc(-c2nnn(CC(=O)Nc3ccc(S(=O)(=O)N4CCC(C)CC4)cc3)n2)cc1,-3.9,-1.4,6.0,-1.1,nt,21.4
C[C@H]1CN([C@@H](C)CO)S(=O)(=O)c2ccc(C#CC3CCCC3)cc2O[C@@H]1CN(C)Cc1cccnc1,nt,nt,nt,nt,-3.1,nt
C[C@H](CO)N1C[C@H](C)[C@@H](CN(C)C)Oc2ccc(NC(=O)C3CC3)cc2C1=O,nt,nt,nt,nt,-5.1,nt
Cc1ccc(NC2CCCN(C(=O)c3c(C)noc3C)C2)cc1C (stereo unspecified),0.1,2.5,-12.1,95.4*,4.4,1.2
CN(C)c1cccc(NC(=O)c2ccco2)c1,0.4,1.8,-26.9,99.1*,-1.5,0.2
Nc1ccccc1Sc1ccc(C(=O)c2ccccc2C(=O)O)cc1[N+](=O)[O-],0.5,4.9,-1.2,45.7,46.4*,2.1
O=c1cc(-c2ccccc2)cc(-c2ccccc2)n1O,0.9,nt,11.9,98.0*,nt,-2.9
O=C(Nc1ccc2nc(-c3cccnc3)[nH]c2c1)C1CCCCC1,1.2,1.2,9.9,1.9,nt,-0.8
CCOc1cccc(/C=N/NC(=O)CC2C(=O)NN=C2C)c1O (stereo unspecified),3.7,-7.4,10.2,98.2*,-1.5,-0.1
Cc1c(C(=O)NNc2c(Cl)cccc2Cl)n(C)oc1=O,0.7,-1.6,1.8,97.8*,-4.8,3.0
O=S(=O)(N[C@@H]1CC[C@@H](CCn2cc(-c3ccccc3F)nn2)O[C@H]1CO)c1ccc(Cl)cc1,nt,nt,nt,nt,4.9,nt
Cc1ccc(-c2nc(CS(=O)(=O)CC(=O)NC3CC3)c(C)o2)cc1,-1.6,-6.2,6.6,-1.8,1.0,1.4
SMILES,CDK5 inh,NSD2 HMT inh,SUMO Mot1 rescue,ALR H2O2 inh,Casp6 inh,Glyco luc inh
C[C@@H]1CN([C@@H](C)CO)C(=O)Cc2cc(NS(C)(=O)=O)ccc2O[C@H]1CN(C)C(=O)Nc1cccc2ccccc12,nt,nt,nt,nt,-0.9,nt
COc1ccc(-c2noc(CN3CCN(c4ccccc4F)CC3)n2)cc1OC,-0.8,-8.8,13.7,99.7*,nt,0.3
CCOC(=O)/C(=C\C=C1/Sc2cc(OCC)c(OCC)cc2N1CC)C(C)=O,1.7,2.0,58.0,92.8*,nt,-0.5
CCCNC(=O)N(C)C[C@H]1Oc2ncc(-c3ccccc3)cc2C(=O)N([C@@H](C)CO)C[C@@H]1C,nt,nt,nt,nt,-5.0,nt
CC(=O)Nc1ccc(NC(=O)CSc2ccc(-c3ccco3)nn2)cc1,0.3,-1.4,7.9,96.3*,-1.0,0.3
CCc1cc2c(Nc3ccc(O)cc3)nc(C)nc2s1,-0.2,-1.2,-10.4,99.6*,-0.3,-1.9
C[C@H]1CN([C@@H](C)CO)C(=O)Cc2cc(NC(=O)Cc3cn(C)c4ccccc34)ccc2O[C@@H]1CN(C)C,nt,nt,nt,nt,-2.7,nt
O=C(c1ccccc1N1CCOCC1)N1CCCC(Nc2ccc(F)cc2)C1 (stereo unspecified),-0.2,-0.5,-6.0,98.5*,-0.5,1.0
COc1cc(C(=O)NCC(=O)Nc2c(C)cccc2C)ccc1OCc1ccccc1,0.0,0.7,4.3,nt,2.0,2.0
C/C(=N\Nc1cc(N2CCOCC2)ncn1)c1ccc(O)cc1,0.6,-0.7,-11.0,96.7*,0.2,-3.6
CCc1ccc(NC(=O)CCc2nc3sc4c(c3c(=O)[nH]2)CCCC4)cc1,-3.5,-0.9,-11.7,4.7,-3.6,-0.2
CN(C)c1ccc(C(=O)Nc2nc3c(s2)CCCC3)cc1,0.8,nt,-10.6,96.4*,2.3,-17.8
O=C(COc1ccc(S(=O)(=O)N2CCOCC2)cc1Cl)NC1CCCCC1,1.7,-3.8,338.4*,-10.6,1.6,0.9
Cc1ccc(-c2nc3ccccc3nc2Cl)cc1,-0.3,-4.4,34.0,91.4*,2.2,-0.5
CCOc1ccc(CNC(=S)N/N=C/c2cccnc2)cc1,0.1,-0.4,8.3,2.0,4.7,2.1
N/C(=N\O)c1cn(Cc2ccccc2Cl)c2ccccc12,-0.6,3.1,-2.4,98.6*,-2.6,-2.8
C[C@@H]1CN([C@@H](C)CO)C(=O)c2cc(NC(=O)C3CCCCC3)ccc2O[C@H]1CN(C)S(=O)(=O)c1ccccc1,nt,nt,nt,nt,0.2,nt
O=C(NCCc1ccccc1)c1cc(-c2ccco2)on1,-4.4,2.3,13.4,nt,2.7,48.2*
COc1cccc(CNC(=O)[C@@H]2[C@@H](CO)[C@@H]3Cn4c(ccc(-c5ccncc5)c4=O)[C@@H]3N2C)c1,nt,nt,nt,nt,-1.4,nt
CO[C@H](CN(C)Cc1ccc2c(c1)OCO2)[C@H](C)CN(C(=O)Nc1ccc(F)cc1)[C@@H](C)CO,nt,nt,nt,nt,-0.1,nt
CC(=O)NS(=O)(=O)c1cccnc1Nc1ccc(Cl)c(Cl)c1,-0.3,5.2,344.8,97.9*,nt,-0.2
C[C@@H]1CN([C@H](C)CO)C(=O)Cc2cc(NC(=O)C3CCCCC3)ccc2O[C@H]1CN(C)Cc1ccc(C(=O)O)cc1,nt,nt,nt,nt,-1.0,nt
CSc1ccc(C=NNc2ccc(S(=O)(=O)Nc3ccccc3C(=O)O)cc2[N+](=O)[O-])cc1,0.3,3.1,0.4,6.7,40.8*,0.4
COc1cccc(N2CCN(C(=O)c3ccc(CS(=O)c4ccccc4C)o3)CC2)c1 (stereo unspecified),-0.8,0.0,1.5,91.1*,1.7,16.4
O=C(Nc1ccccc1)N1CCCCN2[C@H](CO)[C@H](c3ccc(C#Cc4ccccc4)cc3)[C@H]2C1,nt,nt,nt,nt,0.1,nt
CCn1c(=O)n(CC)c2cc(N3CCCC3)c(NC(=O)c3c(F)cccc3F)cc21,0.7,7.1,-23.0,98.8*,0.6,12.1

# Screening data deposited in PubChem by Broad Institute.
